What all share (assay): NP40-soluble protein abundance relative to vehicle (solubility fold change) (ratio); higher = more soluble protein in presence of GTP
The target of one test is T1, GLA (UniProt P06280).
T1 sequence (whole entry): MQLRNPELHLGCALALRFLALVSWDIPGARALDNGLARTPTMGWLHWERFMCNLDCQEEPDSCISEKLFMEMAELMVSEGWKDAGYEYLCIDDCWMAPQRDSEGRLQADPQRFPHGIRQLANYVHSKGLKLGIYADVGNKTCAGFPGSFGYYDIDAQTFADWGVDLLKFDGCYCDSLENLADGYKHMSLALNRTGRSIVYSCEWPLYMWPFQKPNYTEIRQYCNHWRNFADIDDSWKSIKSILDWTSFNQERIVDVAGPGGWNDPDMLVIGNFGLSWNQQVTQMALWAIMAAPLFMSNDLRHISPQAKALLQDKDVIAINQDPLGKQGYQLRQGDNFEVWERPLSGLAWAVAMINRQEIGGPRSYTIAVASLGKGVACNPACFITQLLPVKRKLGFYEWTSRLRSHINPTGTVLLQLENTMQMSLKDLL
The gist of the method: (§1)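 Eight concentrations, 0.1 to 10 mM, were tested on Jurkat crude lysate for 10 min at room temperature and then 3 min at 37 °C, in three independent experiments. The lysate was solubilised with 0.8% NP40 and benzonase, ultracentrifuged, and the supernatant TMT-labelled for LC-MS/MS. Each value is the fold change against the detergent-processed vehicle in its own replicate, from vsn-normalised intensities.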

For another test, the target named is T2, SEC24A (UniProt O95486).
T2 sequence (whole entry): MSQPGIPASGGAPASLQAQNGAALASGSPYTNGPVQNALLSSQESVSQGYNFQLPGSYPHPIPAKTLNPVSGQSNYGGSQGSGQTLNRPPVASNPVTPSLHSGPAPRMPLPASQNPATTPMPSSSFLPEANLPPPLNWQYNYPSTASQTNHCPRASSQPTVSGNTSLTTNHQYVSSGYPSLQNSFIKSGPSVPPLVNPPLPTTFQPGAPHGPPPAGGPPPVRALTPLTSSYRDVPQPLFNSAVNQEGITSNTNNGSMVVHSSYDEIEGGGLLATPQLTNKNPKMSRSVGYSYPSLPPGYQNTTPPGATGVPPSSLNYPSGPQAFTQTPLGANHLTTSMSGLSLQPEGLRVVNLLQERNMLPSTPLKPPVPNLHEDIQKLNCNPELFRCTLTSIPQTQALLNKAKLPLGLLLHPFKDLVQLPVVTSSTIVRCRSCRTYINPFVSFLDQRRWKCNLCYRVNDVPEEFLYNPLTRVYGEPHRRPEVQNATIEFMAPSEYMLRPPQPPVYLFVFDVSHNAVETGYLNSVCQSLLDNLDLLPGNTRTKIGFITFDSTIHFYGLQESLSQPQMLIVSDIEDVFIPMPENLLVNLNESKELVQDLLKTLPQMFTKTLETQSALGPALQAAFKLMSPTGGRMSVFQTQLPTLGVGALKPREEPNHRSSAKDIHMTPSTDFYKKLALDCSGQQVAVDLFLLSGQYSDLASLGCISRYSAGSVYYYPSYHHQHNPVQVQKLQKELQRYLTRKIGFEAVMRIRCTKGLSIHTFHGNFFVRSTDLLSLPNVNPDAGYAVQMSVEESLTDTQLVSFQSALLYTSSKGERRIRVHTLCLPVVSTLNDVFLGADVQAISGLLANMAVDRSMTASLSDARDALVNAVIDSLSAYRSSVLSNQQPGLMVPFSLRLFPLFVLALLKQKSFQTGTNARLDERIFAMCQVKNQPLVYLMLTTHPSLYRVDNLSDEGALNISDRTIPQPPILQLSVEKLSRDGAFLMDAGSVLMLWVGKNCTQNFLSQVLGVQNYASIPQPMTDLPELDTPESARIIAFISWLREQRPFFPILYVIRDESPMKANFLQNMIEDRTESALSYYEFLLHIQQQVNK
In a few lines:
as §1

For a further test, the target named is T3, TXNL1 (UniProt O43396).
T3 sequence (whole entry): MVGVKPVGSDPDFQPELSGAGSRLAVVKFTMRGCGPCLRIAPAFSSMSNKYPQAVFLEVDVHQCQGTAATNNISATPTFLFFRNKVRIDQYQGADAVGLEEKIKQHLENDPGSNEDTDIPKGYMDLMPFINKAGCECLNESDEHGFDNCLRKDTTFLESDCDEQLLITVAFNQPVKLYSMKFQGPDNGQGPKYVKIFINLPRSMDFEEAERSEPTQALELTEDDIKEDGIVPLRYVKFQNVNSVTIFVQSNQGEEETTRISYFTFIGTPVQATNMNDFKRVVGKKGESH
The gist of the method:
as §1

Each structure is given as a SMILES string. ± gives the standard deviation of the averaged measurements. Of roughly 5,400 targets only a part is listed; those with the largest changes were picked by preference.

Consider `Nc1nc2c(ncn2[C@@H]2O[C@H](COP(=O)(O)OP(=O)(O)OP(=O)(O)O)[C@@H](O)[C@H]2O)c(=O)[nH]1` [guanosine triphosphate], for which the NP40-soluble protein abundance with GLA (concentration: 0.1mM) came out at 1.04 ± 0.017; with GLA (concentration: 0.5mM), 1.04 ± 0.018; with GLA (concentration: 1mM), 1.01 ± 0.039; with GLA (concentration: 2mM), 0.982 ± 0.068; in the test with GLA (concentration: 4mM), 0.985 ± 0.063; in the test with GLA (concentration: 6mM), 0.966 ± 0.087. For the same compound, the NP40-soluble protein abundance with GLA (concentration: 8mM) turned out to be 0.983 ± 0.04; with GLA (concentration: 10mM), 0.979 ± 0.048; with SEC24A (concentration: 0.1mM), 0.974 ± 0.013; with SEC24A (concentration: 0.5mM), 0.986 ± 0.021; with SEC24A (concentration: 1mM), 0.926 ± 0.041; with SEC24A (concentration: 2mM), 0.909 ± 0.026. Further, the NP40-soluble protein abundance with SEC24A (concentration: 4mM) was 0.957 ± 0.019; with SEC24A (concentration: 6mM), 0.944 ± 0.02; in the test with SEC24A (concentration: 8mM), 0.909 ± 0.027; with SEC24A (concentration: 10mM), 0.915 ± 0.036; in the test with TXNL1 (concentration: 0.1mM), 0.993 ± 0.02; with TXNL1 (concentration: 0.5mM) it was 1.03 ± 0.064. Also, the NP40-soluble protein abundance in the test with TXNL1 (concentration: 1mM) amounted to 1.02 ± 0.042; with TXNL1 (concentration: 2mM), 1.01 ± 0.07; in the test with TXNL1 (concentration: 4mM) it was 1 ± 0.052; with TXNL1 (concentration: 6mM), 1.01 ± 0.046; in the test with TXNL1 (concentration: 8mM), 1 ± 0.044; with TXNL1 (concentration: 10mM) it was 1.01 ± 0.054.

These data come from the supplement of paper PMC6411743.
